Assay [1] is described as follows: Nuclear factor erythroid 2-related factor 2/antioxidant responsive element (Nrf2/ARE) small molecule agonists: luciferase reporter gene qHTS assay in human keratinocytes (AID 1919969). Note: nearly all actives have a fitted effect of over 35% in size. Note: potency is the fitted concentration of half-maximal effect. Background: Reporter assays use an easily measured gene product as a stand-in for the process of interest.
In assay [2] the target is Gonadotropin-releasing hormone receptor (Homo sapiens) (UniProt P30968). Put plainly: Human gonadotropin-releasing hormone receptor (GnRHR) small molecule agonists, calcium flux assay in GnRHR-HEK293 cells (AID 1920063). Note: nearly all actives have a fitted effect of over 35% in size. Note: potency is the fitted concentration of half-maximal effect. In outline: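 Compounds dissolved in DMSO are pin-transferred onto dye-loaded GnRHR-HEK293 cells, which were seeded 18 h before at 37 C/5% CO2. Calcium signal is read as fluorescence intensity at 1 s intervals for 3 min.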

The target in assay [3] is KiSS-1 receptor (Homo sapiens) (UniProt Q969F8). Put plainly: Human kisspeptin (KISS1R) small molecule agonists, calcium flux assay in KISS1R-HEK293 cells (AID 1920064; active = well fitted activation curve with a large enough effect in the repeat runs). In outline: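 Cell line: HEK293, stable human KISS1R. Dye loading 1 h at 37 C after 18 h culture. Read: kinetic fluorescence, 480/540 nm, 3 min at 1 s intervals.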
For orientation: Calcium assays in cells follow changes in intracellular calcium, usually with a dye or a luminescent sensor.

The nature of assay [4]: G protein-coupled receptor (GPCR) small molecule agonists, calcium flux assay: HEK293 wild type cell line counter screen (AID 1920065). In outline:
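Tox21 10K compounds, 15 concentrations each in triplicate, pin-transferred in DMSO onto dye-loaded cells; kinetic read at 480/540 nm for 3 min, 1 s intervals.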

Assay [5] in a line: p53 small molecule agonists, cell-based qHTS assay with human liver microsomes: qHTS cell viability counter screen (AID 1963579). Note: nearly all actives have a fitted effect of over 45% in size. In outline:
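Seed p53RE-bla cells at 4,000 per well; incubate 5 h at 37 C; add compound, human liver microsomes and NADPH; incubate 16 h at 37 C; add CellTiter-Glo; after 30 min at room temperature, read luminescence.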
In general terms: qHTS replaces the single test concentration by a dilution series.

Assay [6] in a line: p53 small molecule agonists, cell-based qHTS assay: qHTS cell viability counter screen (AID 1963581). Note: nearly all actives have a fitted effect of over 45% in size. In outline: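 ATP content measured by luminescence in HCT-116 p53RE-bla cells treated 16 h at 37 C, same wells as the reporter screen.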
The target in assay [7] is 5-hydroxytryptamine receptor 2A (Homo sapiens) (UniProt P28223). Kind of assay: 5-hydroxytryptamine receptor 2A (HTR2A) small molecule antagonists, cell-based qHTS assay (AID 1963586). Note: nearly all actives have a fitted effect of over 45% in size. In outline: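 CHO cells stably expressing human HTR2A were plated for 18 h at 37 C, then loaded with calcium dye for 1 h. Compounds were preincubated 5 min at room temperature before DOI (4 nM solution) was added. Kinetic fluorescence was read for 3 min.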

The target in assay [8] is Muscarinic acetylcholine receptor M1 (Homo sapiens) (UniProt P11229). Kind of assay: Cholinergic receptor muscarinic 1 (CHRM1) small molecule antagonists, cell-based qHTS assay (AID 1963588). Note: nearly all actives have a fitted effect of over 40% in size. In outline:
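Compounds were tested at 15 concentrations in three independent runs. Dye-loaded CHRM1-CHO cells were exposed 5 min at room temperature before stimulation by acetylcholine added at 50nM. Intracellular calcium was read kinetically on FDSS for 3 min.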

The target is the same in assay [9]. Put plainly: Cholinergic receptor muscarinic 1 (CHRM1) small molecule agonists, cell-based qHTS assay (AID 1963589). Note: nearly all actives have a fitted effect of over 35% in size. In outline: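 Homogeneous fluorescence calcium flux, agonist mode. Human M1-expressing CHO cells; compound dosed at 15 concentrations, three independent runs; signal sampled every 1 sec.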
In assay [10] the target is Beta-2 adrenergic receptor (Homo sapiens) (UniProt P07550). Put plainly: Adrenergic beta2 receptor (ADRB2) small molecule antagonists, cell-based qHTS assay (AID 1963592). Note: series mostly up to about 92 µM; nearly all actives have a fitted effect of over 50% in size. In outline:
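Assay format: CHO-ADRB2 cells, 18-20hr seeding at 37C/5% CO2, then compound plus 1nM isoproterenol agonist mix for 0.5hr RT. Homogeneous time-resolved fluorescence cAMP detection after 1hr, expressed as 665/615 nm ratio.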

Assay [11] concerns the target D(2) dopamine receptor (Homo sapiens) (UniProt P14416). Kind of assay: Dopamine D2 receptor (DRD2) small molecule agonists, cell-based qHTS assay (AID 1963594). Note: nearly all actives have a fitted effect of over 35% in size. In outline:
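HEK293 cells stably expressing human DRD2, pre-treated with PDE inhibitor Ro20-1724 (0.1 mM final) and compound 10 min at room temperature, then stimulated with NKH477 (200nM […]) for 30 min. cAMP read by HTRF (665/620 nm).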

The target is the same in assay [12]. Kind of assay: Dopamine D2 receptor (DRD2) small molecule antagonists, cell-based qHTS assay (AID 1963595; active = well fitted inhibition curve with a large enough effect in the signal ratio in the repeat runs, with a control signal flat; the % refers to the signal ratio). In outline:
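Antagonist mode in DRD2-HEK293 cells: after compound addition with 0.1 mM Ro20-1724, cells received quinpirole (12 nM) and NKH477 (200 nM) for 30 min at room temperature; HTRF cAMP read after 1 h detection.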

The nature of assay [13]: p53 small molecule agonists, cell-based qHTS assay with rat liver microsomes: qHTS cell viability counter screen (AID 1963580). Note: nearly all actives have a fitted effect of over 45% in size. In outline:
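After the beta-lactamase ratio was read, CellTiter-Glo was added to the same wells and luminescence measured at 30 min; cells had been treated 16 h at 37 C with compounds, rat liver microsomes and NADPH (0.5 mg/mL final each).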

Assay [14] addresses 5-hydroxytryptamine receptor 2A (Homo sapiens) (UniProt P28223). Put plainly: 5-hydroxytryptamine receptor 2A (HTR2A) small molecule agonists, cell-based qHTS assay (AID 1963587). Note: nearly all actives have a fitted effect of over 30% in size. In outline: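 CHO cells stably expressing human HTR2A, plated 18 h, loaded with calcium dye 1 h at 37 C. Agonist mode: compounds added and intracellular calcium fluorescence recorded kinetically for 2 min at 1 sec intervals.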

The nature of assay [15]: cAMP Responsive Elements (CRE) small molecule agonists, cell-based qHTS assay (AID 1963590). In outline: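 HEK 293T cells stably bearing CRE-bla were plated at 2,000 cells per well and rested 18 h. Compounds, positive controls or DMSO were added for 3 h at 37 C. LiveBLAzer B/G substrate was then loaded for 2 h at room temperature.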
Assay [16] in a line: cAMP Responsive Elements (CRE) small molecule antagonists, cell-based qHTS assay (AID 1963591; active = well fitted inhibition curve with a large enough effect in the signal ratio in the repeat runs, not every such curve was filed as active; the % refers to the signal ratio). In outline: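 First, CRE-bla HEK293T cells settled 18 h at 37 C. Next, compound and 0.25 uM final NKH477 were applied for 3 h. Last, LiveBLAzer B/G substrate was loaded for 2 h at room temperature.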
Assay [17] is described as follows: p53 small molecule agonists, cell-based qHTS assay with human liver microsomes (AID 1963577). In outline: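 Cells carrying a p53-responsive bla reporter were rested 5 h (37 C, 5% CO2) before compound transfer. Human liver microsomes plus NADPH, 0.5 mg/mL final apiece, supplied metabolism during the 16 h 37 C exposure.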
Assay [18] in a line: p53 small molecule agonists, cell-based qHTS assay with rat liver microsomes (AID 1963578). In outline:
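Fluorescence from a beta-lactamase reporter under a p53 response element was measured after cells had been incubated 16 h at 37 C with test compound and rat liver microsomes plus NADPH (0.5 mg/mL final each).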

The nature of assay [19]: p53 small molecule agonists, cell-based qHTS assay (AID 1963582; active = well fitted activation curve with a large enough effect in the signal ratio in the repeat runs, not every such curve was filed as active; the % refers to the signal ratio). In outline:
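16 h compound exposure (37 C) of p53 response element–bla cells, preceded by 5 h recovery at 37 C/5% CO2; read-out via LiveBLAzer B/G FRET substrate, 2 h RT, fluorescence intensity.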

The target of assay [20] is Beta-2 adrenergic receptor (Homo sapiens) (UniProt P07550). Kind of assay: Adrenergic beta2 receptor (ADRB2) small molecule agonists, cell-based qHTS assay (AID 1963593).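 Note: CHO cells stably overexpressing human ADRB2.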 In outline:
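CHO cells stably over-expressing ADRB2 were plated overnight at 37C, then dosed with compounds plus a stimulation mix containing 100uM IBMX and 25uM Ro-20-1724 for 0.5hr at room temperature. cAMP was measured by HTRF competition, 1hr.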

Molecules are shown by their SMILES. Unmarked numbers belong to inactive results. Records with an inconclusive call do not appear. Calls of active or inactive are those of the source. Unless noted, calls come from the whole dose curve.

D(2) dopamine receptor (Homo sapiens), sequence (P14416 whole entry, looked up): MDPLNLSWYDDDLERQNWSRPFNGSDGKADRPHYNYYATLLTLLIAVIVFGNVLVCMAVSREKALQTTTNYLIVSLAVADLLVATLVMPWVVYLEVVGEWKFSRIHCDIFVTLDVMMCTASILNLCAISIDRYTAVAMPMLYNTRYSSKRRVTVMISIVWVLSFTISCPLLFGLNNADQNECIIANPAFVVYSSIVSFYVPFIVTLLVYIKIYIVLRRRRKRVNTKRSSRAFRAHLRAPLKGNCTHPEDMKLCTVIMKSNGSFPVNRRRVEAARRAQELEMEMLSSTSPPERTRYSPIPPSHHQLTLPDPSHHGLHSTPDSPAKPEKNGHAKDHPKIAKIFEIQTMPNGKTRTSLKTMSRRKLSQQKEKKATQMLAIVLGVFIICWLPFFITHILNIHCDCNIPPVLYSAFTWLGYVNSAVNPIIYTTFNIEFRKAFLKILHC
KiSS-1 receptor (Homo sapiens), sequence (Q969F8 whole entry, looked up): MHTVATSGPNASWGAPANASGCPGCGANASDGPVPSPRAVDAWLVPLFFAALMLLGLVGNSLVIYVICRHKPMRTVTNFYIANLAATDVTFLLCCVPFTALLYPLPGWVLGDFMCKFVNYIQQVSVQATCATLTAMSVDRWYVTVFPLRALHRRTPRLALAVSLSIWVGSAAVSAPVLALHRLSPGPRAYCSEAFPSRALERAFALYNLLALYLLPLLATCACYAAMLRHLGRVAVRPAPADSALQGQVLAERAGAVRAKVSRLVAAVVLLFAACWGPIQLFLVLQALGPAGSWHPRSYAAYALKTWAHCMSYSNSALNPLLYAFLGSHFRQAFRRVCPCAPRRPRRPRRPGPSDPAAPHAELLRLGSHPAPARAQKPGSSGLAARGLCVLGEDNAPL
5-hydroxytryptamine receptor 2A (Homo sapiens), sequence (P28223 whole entry, looked up): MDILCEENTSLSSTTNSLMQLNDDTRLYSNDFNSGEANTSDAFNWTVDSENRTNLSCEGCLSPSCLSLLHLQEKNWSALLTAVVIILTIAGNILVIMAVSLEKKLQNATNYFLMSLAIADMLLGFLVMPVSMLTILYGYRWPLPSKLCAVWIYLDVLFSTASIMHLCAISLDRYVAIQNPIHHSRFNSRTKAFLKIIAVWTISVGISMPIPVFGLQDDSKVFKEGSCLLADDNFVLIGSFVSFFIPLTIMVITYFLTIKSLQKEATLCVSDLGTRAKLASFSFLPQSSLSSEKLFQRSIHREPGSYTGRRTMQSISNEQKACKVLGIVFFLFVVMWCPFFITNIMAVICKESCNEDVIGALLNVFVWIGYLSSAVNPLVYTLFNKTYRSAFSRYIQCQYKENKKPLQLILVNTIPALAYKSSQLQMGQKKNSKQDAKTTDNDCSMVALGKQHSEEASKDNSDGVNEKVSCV
Muscarinic acetylcholine receptor M1 (Homo sapiens), sequence (P11229 whole entry, looked up): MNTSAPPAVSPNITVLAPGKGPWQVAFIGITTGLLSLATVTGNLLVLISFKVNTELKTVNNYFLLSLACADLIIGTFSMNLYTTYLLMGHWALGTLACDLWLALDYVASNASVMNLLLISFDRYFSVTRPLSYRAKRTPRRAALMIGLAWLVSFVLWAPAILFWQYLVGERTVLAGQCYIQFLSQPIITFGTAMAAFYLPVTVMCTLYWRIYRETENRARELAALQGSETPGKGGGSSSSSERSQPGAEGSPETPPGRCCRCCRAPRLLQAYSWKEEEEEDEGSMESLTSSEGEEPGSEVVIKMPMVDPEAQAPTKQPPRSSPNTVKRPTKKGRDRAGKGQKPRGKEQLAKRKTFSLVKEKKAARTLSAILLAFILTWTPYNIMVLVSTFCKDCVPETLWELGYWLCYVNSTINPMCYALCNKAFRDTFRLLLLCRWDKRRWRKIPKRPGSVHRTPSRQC
Beta-2 adrenergic receptor (Homo sapiens), sequence (P07550 whole entry, looked up): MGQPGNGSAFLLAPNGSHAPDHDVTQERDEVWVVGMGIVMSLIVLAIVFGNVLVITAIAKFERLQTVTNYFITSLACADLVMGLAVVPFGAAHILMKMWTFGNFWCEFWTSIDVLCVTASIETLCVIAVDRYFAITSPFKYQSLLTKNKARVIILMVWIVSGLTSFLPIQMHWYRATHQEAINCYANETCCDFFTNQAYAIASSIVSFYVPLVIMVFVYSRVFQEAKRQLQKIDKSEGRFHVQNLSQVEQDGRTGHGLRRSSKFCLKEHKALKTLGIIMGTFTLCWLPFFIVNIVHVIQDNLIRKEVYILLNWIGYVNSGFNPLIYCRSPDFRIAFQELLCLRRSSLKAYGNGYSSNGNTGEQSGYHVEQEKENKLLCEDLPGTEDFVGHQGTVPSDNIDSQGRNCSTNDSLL
Gonadotropin-releasing hormone receptor (Homo sapiens), sequence (P30968 whole entry, looked up): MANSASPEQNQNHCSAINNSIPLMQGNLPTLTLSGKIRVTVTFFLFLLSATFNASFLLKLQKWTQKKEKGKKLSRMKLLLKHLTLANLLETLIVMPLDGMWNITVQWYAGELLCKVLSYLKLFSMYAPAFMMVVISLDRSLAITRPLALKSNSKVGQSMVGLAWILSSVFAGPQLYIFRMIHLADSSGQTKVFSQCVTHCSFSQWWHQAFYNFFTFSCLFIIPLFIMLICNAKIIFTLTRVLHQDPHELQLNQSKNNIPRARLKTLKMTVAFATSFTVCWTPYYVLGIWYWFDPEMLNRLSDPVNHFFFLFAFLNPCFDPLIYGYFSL

On to `c1ccc2c(c1)-c1ccc3ccc4cccc5cc-2c1c3c45`, for which the Potency in assay [1] was 13.3 µM (active); in assay [2] it was 6.74 µM (active). For the same molecule, the Potency entry in [3], in [4], in [5], in [6], in [7] and in [8] was “inactive” throughout. Besides, the Potency entry in [9], in assay [10], in assay [11] and in assay [12] was “inactive” in each case.

With `CCC(C)COC(C)=O` (configuration not stated), the Potency result in assay [1], in [2], in [3], in assay [5], in assay [13] and in assay [6] was “inactive” each time. For the same molecule, the Potency entry in assay [7], in assay [14], in [9], in [15], in assay [16] and in [10] was “inactive” throughout. Further, the Potency result in assay [12] was “inactive”.

Take `CCCC(=O)O[C@]1(C(=O)CCl)[C@@H](C)C[C@H]2[C@@H]3CCC4=CC(=O)C=C[C@]4(C)[C@@]3(F)C(=O)C[C@@]21C`: the Potency result in [1], in assay [2], in assay [3], in [17], in assay [18] and in assay [5] was “inactive” in each case. Also, the Potency entry in assay [13], in assay [19], in [7], in assay [14], in assay [8] and in [9] was “inactive” in each case. For the same molecule, the Potency entry in assay [10], in [20] and in [12] was “inactive” each time.

As for `Oc1cccc(-c2c3nc(c(-c4cccc(O)c4)c4ccc([nH]4)c(-c4cccc(O)c4)c4nc(c(-c5cccc(O)c5)c5ccc2[nH]5)CC4)C=C3)c1`, the Potency result in [1], in assay [2], in [3], in assay [17], in [18] and in [5] was “inactive” throughout. Also, the Potency entry in [13], in assay [14], in assay [8], in [9], in assay [15] and in assay [16] was “inactive” in each case.

As for `COc1cc(Nc2c(C#N)cnc3cc(OCCCN4CCN(C)CC4)c(OC)cc23)c(Cl)cc1Cl`, the Potency entry in assay [1], in [2], in [3], in assay [17], in assay [18] and in [5] was “inactive” throughout. The Potency entry in [13], in assay [14], in assay [8], in assay [10], in assay [20] and in assay [12] was “inactive” throughout.

Take `CC(=O)Nc1ccc(OC(=O)c2ccccc2OC(C)=O)cc1`: the Potency result in assay [1], in [2], in assay [3], in assay [4], in [13] and in [6] was “inactive” throughout. Further, the Potency entry in [7], in [14], in [8], in assay [9], in [15] and in assay [16] was “inactive” throughout. The Potency result in assay [10], in assay [20], in assay [11] and in assay [12] was “inactive” in each case.

Consider `CO/N=C(/C(=O)N[C@@H]1C(=O)N2C(C(=O)O)=C(Cn3nnc(C)n3)CS[C@H]12)c1csc(N)n1`, for which the Potency entry in assay [1], in assay [2], in [3], in [4], in assay [13] and in assay [6] was “inactive” each time. The Potency result in [14], in assay [8], in assay [9], in [15], in assay [16] and in assay [10] was “inactive” in each case. The Potency entry in [20] and in assay [11] was “inactive” in each case.

`CCO[C@@H]1O[C@H](C(COCc2ccccc2)OCc2ccccc2)[C@H](OCc2ccccc2)[C@H]1O` (some centres not stated): the Potency entry in [1], in assay [2], in [4], in assay [5], in assay [13] and in [6] was “inactive” each time. For the same molecule, the Potency result in assay [14], in [8], in assay [9], in [15], in [10] and in assay [11] was “inactive” throughout. Besides, the Potency entry in [12] is “inactive”.

For the origin of these results see PubChem BioAssay (Tox21).
